This is a sample that favours compounds with a hit; in the whole collection about 0.45% have one here.
FMDV Renilla: antivirals against foot and mouth disease virus replicon | actives 0.32% (n = 120,000) | FMDV replicon cells, Renilla luciferase signal | AID 1745857 | Potency, µM (series often up to 57.5 µM), most hits filed as inhibitors; also: nearly all actives have a fitted effect of over 55% in size
FMDV FLuc: antivirals against foot and mouth disease virus; Potency, µM (highest dose often 57.5 µM), most hits filed as inhibitors; FMDV antiviral cell assay, firefly luciferase signal; actives 0.23% (n = 120,000); also: nearly all actives have a fitted effect of over 60% in size
Numbers stand for hits; n = inactive; u = inconclusive; [ ] = another dose, or the depositor's remark. Calls follow the shape of the full dose curve.

SMILES	FMDV Renilla	FMDV FLuc
CC(C)C(C)(C#N)NC(=O)CN1CCCC1 (centres undefined)	n	n
O=C(CCCc1c[nH]c2ccccc12)Nc1ccc2ncccc2c1	n	n
CC#CC[N+](C)(C)CCCCCCCCCCCC	u	13µM
CCOC(=O)Cc1ccc(NC(=O)n2ncc3c(C)cccc32)cc1	n	u
CCOc1ccccc1Oc1ccc(CNC(=O)Nc2cccnc2)cn1	n	n
CCn1c(C)c(C(=O)NCc2ccccc2)c2cc(OC)ccc21	n	n
CCc1ccc(-c2noc(CN3CCCc4c(C(=O)NC(C)C)cccc43)n2)cc1	n	n
COc1ccc(C(=O)Nc2cnc3c(cnn3C(C)C)c2)cc1S(=O)(=O)N1CCCC1	u	32µM
COc1ccc(OC)c(C(=O)COC(=O)CCC(=O)c2ccc(Cl)cc2)c1	n	n
Cc1cc(C(=O)N2CCN(c3cccc(C(F)(F)F)c3)CC2)cs1	n	n
O=C1NC(=O)/C(=C/c2c(OCc3ccc(C(=O)O)cc3)ccc3ccccc23)N1	n	n
Cc1nc2cc(-c3cccc(F)c3)nn2c(C)c1CCC(=O)Nc1ccc(CN2CCCC2)cc1	n	u
COc1nc(C(=O)NC2(c3ccccc3)CCC2)cc2ccccc12	4.5µM	u
CCNc1nc2c(c(=O)n(C)c(=O)n2C)n1CC(O)COc1ccccc1 (centres undefined)	n	n
O=C(Nc1nc(-c2ccc(Br)s2)cs1)C1CC1	n	n
Cc1cccc(Cn2c(NCCCO)nc3c2c(=O)n(C)c(=O)n3C)c1	n	n
COc1ccc(OCC(=O)Nc2ccc3c(C)cc(=O)oc3c2)cc1	n	n
Cc1ccc2nc(C)c(C(=O)N3CCN(Cc4ccccc4C)CC3)cc2c1	16µM	16µM
CC(C)CCn1c(C2CC(=O)N(Cc3ccc(F)cc3)C2)nc2ccccc21 (centres undefined)	18µM	18µM
CCCCOc1ccc(C(=O)C(CCC(CNC(C)(C)C)C(=O)c2ccc(OCCCC)cc2)CNC(C)(C)C)cc1 (centres undefined)	28µM	u
O=C(O)c1ccc(/C=C/c2nc3cc(Cl)ccc3o2)cc1	n	n
O=C(Nc1ccc(OC(F)(F)F)cc1)c1cc2ccccn2n1	8.9µM	n
CCN(CC)C(C)CN1c2ccccc2Sc2ccccc21 (centres undefined)	n	n[11.5 µM]
CCOc1ccc(S(=O)(=O)Nc2nc3ccccc3nc2NC2CC(C)(C)NC(C)(C)C2)cc1	n	n
CCCc1cc(=O)[nH]c(SC(C)C(=O)NC(=O)NC2CCCCC2)n1 (centres undefined)	u	10µM
SMILES	FMDV Renilla	FMDV FLuc
CCOc1ccccc1Oc1ccc(CNC(=O)c2nccnc2N)cn1	14.1µM	15.8µM
CC(=O)c1c(C)[nH]c(C(=O)CSc2ccc(Br)cc2)c1C	n	n
Cc1ccc(-n2ncc3c(NC4CCCCCC4)ncnc32)cc1Cl	n	n
CCCCCCC[N+](CC)(CC)CCCCc1ccc(Cl)cc1	7.9µM	u
O=C(Cc1cccc(F)c1)NCc1ccnc(OCc2ccccc2)c1	n	n
CCCNc1ncnc2onc(-c3ccc(C)cc3)c12	n	n
COc1ccc(NC(=O)C(C)Oc2cccc(C)c2C)c2cccnc12 (centres undefined)	3.98µM	u
CC(C)c1ccc(NC(=O)c2ccc(F)c(S(=O)(=O)N3CCc4ccccc43)c2)cc1	n	u
CCS(=O)(=O)N1CCc2ccc(NC(=O)Nc3ccc(C)c(C)c3)cc21	4.5µM	u
Cc1cccc(Cn2c(SCc3ccccc3)nc3c2c(=O)[nH]c(=O)n3C)c1	n	n
O=C(C1CCC(CNS(=O)(=O)c2ccc(Br)s2)CC1)N1CCN(c2ccccc2Cl)CC1 (centres undefined)	n	n
Cc1ccc(S(=O)(=O)N2CCN(C(=O)c3cc4cc(C)ccc4nc3C)CC2)cc1	n	n
OC1(c2ccc(Cl)c(C(F)(F)F)c2)CCN(CCCC(c2ccc(F)cc2)c2ccc(F)cc2)CC1	22.4µM	n[11.5 µM]
Cc1cccc(OCCCn2cnc3c2c(=O)n(C)c(=O)n3C)c1	n	n
CC(C)C1CCC(C)C(C2(C#N)C(N)=C(C=O)CC2(C#N)C#N)C1=O (centres undefined)	n	n
CNc1nc2c(c(=O)n(C)c(=O)n2C)n1CC(O)COc1ccc(C)cc1 (centres undefined)	11µM	u
CCC(C)Nc1ccc2c(cc1=O)[C@@H](NC(C)=O)CCc1cc(OC)c(OC)c(OC)c1-2 (some centres undefined)	n	n
COc1ccc(C(=O)/C(=C/c2ccccn2)c2nc3ccccc3o2)cc1	28µM	n
O=C(Nc1ccc2c(c1)OCCCO2)c1ccc(SCc2cscn2)cc1	u	n
CCc1nc(NC(=O)c2ccc(C#N)cc2)sc1C	n	n
CC(=O)c1c(C)[nH]c(C(=O)C(C)Sc2ccccc2Br)c1C (centres undefined)	n	25µM
Cc1ccc(/C=C/C(=O)NCC(C)(C)CNC(=O)/C=C/c2ccc(C)o2)o1	n	n
CC(C)NS(=O)(=O)c1ccc(C(=O)NCc2ccc(-c3nc4ccccc4s3)o2)cc1	n	n
Nc1nccnc1C(=O)NCc1ccnc(Oc2ccc(F)cc2)c1	12.6µM	u
O=C(CN1CCN(CC(=O)NC2CCCCC2)CC1)Nc1ccc(Cl)c(C(F)(F)F)c1	n	n
SMILES	FMDV Renilla	FMDV FLuc
CC(NC(=O)c1nn(C)c(=O)c2ccccc12)c1ccccc1 (centres undefined)	n	n
CC(C)CCC(C)NC(=O)c1ccc(CN2CCCC2=O)cc1 (centres undefined)	n	n
COc1ccccc1NC(=O)c1cc(-c2ccco2)nc2ccccc12	n	n
Oc1c(Br)cc(Br)cc1C=Nc1ccc(F)c(Cl)c1	n	n
COP(=O)(OC)c1nc(-c2ccc(Cl)cc2)oc1NCc1cccnc1	n	n
NS(=O)(=O)c1ccc(NC(=O)c2ccc3c(c2)CCN3S(=O)(=O)c2ccccc2)cc1	n	n
O=C(O)c1cnc(/C=C/c2cc(Cl)c3c(c2)OCO3)s1	n	n
Cn1c(=O)c2c(nc(NCCc3ccccc3)n2Cc2cccc(Br)c2)n(C)c1=O	n	n
NCC1CCN(CCO)C1 (centres undefined)	n	n
CC(C)=CC(=O)Nc1ccc(OC2CCCC2)cc1	n	n
COc1ccc2oc(=O)cc(CN(C)Cc3ccc(C)cc3)c2c1	35µM	u
Cc1nc(-c2ccc(CNC(=O)c3nccnc3N)s2)cs1	8.9µM	u
CCC1CCC(N(C(=O)Cc2nc(-c3cccs3)oc2C)C2CC2)CC1 (centres undefined)	n	35µM
CCn1c(NCc2ccccc2)nc2c1c(=O)n(C)c(=O)n2C	n	n
COc1cccc(C(=O)N2CCN(Cc3cc(=O)oc4ccc(OC)cc34)CC2)c1	n	n
Cc1cccc(NC(=O)Cc2c(C)nc3nc(-c4cccs4)nn3c2C)c1C	n	n
CC(C)NC(=O)c1cccc2c1CCCN2Cc1nc(-c2cccc(Cl)c2)no1	25µM	u
CC12CC3CC(C)(C1)CC(NCc1ccccc1OCc1ccc(Cl)cc1Cl)(C3)C2	n	n
CC(C)(C)c1ccc(-c2nc(C#N)c(NCc3ccccc3)o2)cc1	n	n
COc1cc(CNC(=O)c2nccnc2N)ccc1OCc1ccncc1	10µM	22.4µM
CCS(=O)(=O)N1CCc2cc(C(=O)Nc3ccc(C)c(Cl)c3)ccc21	n	n
O=C(NCc1cc2ccccc2[nH]1)c1cn[nH]n1	n	n
Cc1c(Oc2ccc(C#N)c(C#N)c2)cccc1Oc1ccc(C#N)c(C#N)c1	2.51µM	2.24µM
O=C(COc1ccc(C2CCCCC2)cc1)Nc1ccc2oc(-c3ccncc3)nc2c1	n	n
O=C(Nc1c(Cl)cccc1Cl)C1=C(c2ccccc2)S(=O)(=O)CCO1	16µM	u
